Experimental data from PubChem BioAssay (NCI).
Compounds without any hit were thinned out: in the full panel of roughly 83,000, 20% have a hit.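 Compound tested at a single concentration for 48 hours in 96-well plates; a percent growth value below 10 was scored as active.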 Active and inactive are the calls of the source.

Key:
Assay in all cases: NCI-60 one-dose screen, 48 h (100 = growth as untreated, 0 = no growth, -100 = all killed)
Conditions in all cases: 10 µM unless noted
NCI-H23 lung = test system: NCI-H23 lung
NCI-H226 lung = test system: NCI-H226 lung
NCI-H322M lung = test system: NCI-H322M lung
HOP-62 NSCLC = test system: HOP-62 NSCLC
NCI-H460 lung = test system: NCI-H460 lung
HOP-92 NSCLC = test system: HOP-92 NSCLC
NCI-H522 lung = test system: NCI-H522 lung
A549/ATCC NSCLC = test system: A549/ATCC NSCLC
786-0 renal = test system: 786-0 renal
COLO 205 colon = test system: COLO 205 colon
DU-145 prostate = test system: DU-145 prostate
K-562 leukemia = test system: K-562 leukemia
MALME-3M melanoma = test system: MALME-3M melanoma
MDA-MB-231 breast = test system: MDA-MB-231 breast
RXF 393 renal = test system: RXF 393 renal
SF-268 CNS = test system: SF-268 CNS
SF-295 CNS = test system: SF-295 CNS
SF-539 CNS = test system: SF-539 CNS
UACC-257 melanoma = test system: UACC-257 melanoma
M14 melanoma = test system: M14 melanoma

Measured: growth

N#CSCC1CC(O)(c2ccccc2)C(c2ccccc2)C(c2ccc(F)cc2)O1 (stereo unspecified)
inactive: NCI-H226 lung 63.1% | NCI-H322M lung 60.4% | HOP-62 NSCLC 60.3% | NCI-H460 lung 25.2% | NCI-H522 lung 25.2% | A549/ATCC NSCLC 63.1% | COLO 205 colon 22.1% | K-562 leukemia 12.6% | RXF 393 renal 25.9% | SF-268 CNS 29.9% | SF-295 CNS 52.9% | SF-539 CNS 40.5% | UACC-257 melanoma 60.1%
active: NCI-H23 lung 7.22% | HOP-92 NSCLC 1.42% | 786-0 renal 3.08% | DU-145 prostate -4.17% | MALME-3M melanoma -10.9% | MDA-MB-231 breast -4.68% | M14 melanoma -2.19%

CCCCN(CCCC)CCc1c(C)cc(C)c(CCN(CCCC)CCCC)c1O
active: NCI-H23 lung 4.18% | NCI-H460 lung 7.59% | HOP-92 NSCLC -11.3% | NCI-H522 lung -6.82% | MALME-3M melanoma -15.9% | UACC-257 melanoma 7.47%
inactive: NCI-H226 lung 26.8% | NCI-H322M lung 35.5% | HOP-62 NSCLC 62.4% | A549/ATCC NSCLC 41.5% | 786-0 renal 41.1% | COLO 205 colon 20% | DU-145 prostate 52.9% | K-562 leukemia 21.2% | MDA-MB-231 breast 48.3% | RXF 393 renal 40.1% | SF-268 CNS 49.5% | SF-295 CNS 31.3% | SF-539 CNS 67.6% | M14 melanoma 38.8%

N#CC1=C(N)Oc2c(ccc3ccccc23)C1c1ccc([N+](=O)[O-])cc1 (stereo unspecified)
inactive: NCI-H23 lung 79.1% | NCI-H226 lung 66.7% | NCI-H322M lung 95.2% | HOP-62 NSCLC 73.3% | NCI-H460 lung 69.8% | HOP-92 NSCLC 93.4% | NCI-H522 lung 57.5% | A549/ATCC NSCLC 73% | 786-0 renal 102% | COLO 205 colon 105% | DU-145 prostate 89.6% | K-562 leukemia 21.4% | MALME-3M melanoma 84.3% | MDA-MB-231 breast 61.4% | RXF 393 renal 101% | SF-268 CNS 79.6% | SF-295 CNS 75.6% | SF-539 CNS 87.8% | UACC-257 melanoma 94.7% | M14 melanoma 67.8%

Cc1c(C(=O)NO)sc2ncnc(Nc3ccc(NC(=S)Nc4ccccc4)cc3)c12
inactive: NCI-H23 lung 96.5% | NCI-H226 lung 104% | NCI-H322M lung 107% | HOP-62 NSCLC 101% | NCI-H460 lung 102% | HOP-92 NSCLC 115% | NCI-H522 lung 92.1% | A549/ATCC NSCLC 101% | 786-0 renal 99.1% | COLO 205 colon 113% | DU-145 prostate 107% | K-562 leukemia 103% | MALME-3M melanoma 99.5% | MDA-MB-231 breast 95% | RXF 393 renal 104% | SF-268 CNS 98.2% | SF-295 CNS 98.3% | SF-539 CNS 100% | UACC-257 melanoma 99.4% | M14 melanoma 104%

COc1cc2c(cc1[N+](=O)[O-])-c1ccc([N+](=O)[O-])cc1/C2=N\O
inactive: NCI-H23 lung 88.2% | NCI-H226 lung 66% | NCI-H322M lung 113% | HOP-62 NSCLC 110% | NCI-H460 lung 84% | HOP-92 NSCLC 100% | NCI-H522 lung 51.2% | A549/ATCC NSCLC 83.5% | 786-0 renal 79.6% | COLO 205 colon 79.6% | DU-145 prostate 120% | K-562 leukemia 88.7% | MALME-3M melanoma 116% | MDA-MB-231 breast 87.4% | RXF 393 renal 79.8% | SF-268 CNS 89.6% | SF-295 CNS 77.2% | SF-539 CNS 84.9% | UACC-257 melanoma 97.9% | M14 melanoma 93.9%

NC(=O)c1cccc(-c2cc(C(N)=O)ccc2Cl)c1
inactive: NCI-H23 lung 43.3% | NCI-H226 lung 69.1% | NCI-H322M lung 92.3% | HOP-62 NSCLC 35.9% | NCI-H460 lung 98.2% | HOP-92 NSCLC 52% | NCI-H522 lung 23.4% | A549/ATCC NSCLC 85% | 786-0 renal 48.7% | COLO 205 colon 33.5% | DU-145 prostate 27.1% | MALME-3M melanoma 46.4% | MDA-MB-231 breast 47.4% | SF-268 CNS 45.3% | SF-295 CNS 25% | UACC-257 melanoma 47.8%
active: K-562 leukemia 8.24% | SF-539 CNS -21%

CCc1c(Nc2ccc(C)cc2)nc(N)[nH]c1=O
inactive: NCI-H23 lung 103% | NCI-H226 lung 102% | NCI-H322M lung 103% | HOP-62 NSCLC 98.7% | NCI-H460 lung 108% | HOP-92 NSCLC 93.7% | NCI-H522 lung 90.5% | A549/ATCC NSCLC 99.5% | 786-0 renal 100% | COLO 205 colon 108% | DU-145 prostate 111% | K-562 leukemia 94.7% | MALME-3M melanoma 98.6% | MDA-MB-231 breast 94.7% | RXF 393 renal 109% | SF-268 CNS 102% | SF-295 CNS 98.3% | SF-539 CNS 101% | UACC-257 melanoma 102% | M14 melanoma 100%

COc1ccc(Cn2nc(-c3cc(OC)c(OC)c(OC)c3)c3c2CCc2cnoc2-3)cc1OC
inactive: NCI-H23 lung 62.4% | NCI-H226 lung 84.5% | NCI-H322M lung 75.9% | HOP-62 NSCLC 57.2% | NCI-H460 lung 55.1% | HOP-92 NSCLC 33.3% | NCI-H522 lung 15.2% | A549/ATCC NSCLC 52.2% | 786-0 renal 66.5% | COLO 205 colon 74.4% | DU-145 prostate 76.1% | K-562 leukemia 18.9% | MALME-3M melanoma 78% | MDA-MB-231 breast 52.7% | SF-268 CNS 68% | SF-295 CNS 47.6% | SF-539 CNS 37.7% | UACC-257 melanoma 75.8%

C=C(C)[C@@H]1CC[C@]2(C(=O)NCC(=O)OC)CC[C@]3(C)[C@H](CC[C@@H]4[C@@]5(C)Cc6c([nH]c7ccccc67)C(C)(C)[C@@H]5CC[C@]43C)[C@@H]12
inactive: NCI-H23 lung 68.6% | NCI-H226 lung 63.5% | NCI-H322M lung 85.8% | HOP-62 NSCLC 82.8% | NCI-H460 lung 74.6% | HOP-92 NSCLC 91.1% | NCI-H522 lung 60.5% | A549/ATCC NSCLC 60.7% | 786-0 renal 75% | COLO 205 colon 86.1% | DU-145 prostate 83.8% | K-562 leukemia 44.9% | MALME-3M melanoma 93.9% | MDA-MB-231 breast 82.2% | RXF 393 renal 76% | SF-268 CNS 74.7% | SF-295 CNS 76.7% | SF-539 CNS 85.1% | UACC-257 melanoma 75.7% | M14 melanoma 89.5%

CCOc1ccc(/C=N/Nc2cc(C)nc3ccc(Cl)cc23)cc1
active: NCI-H460 lung 3.37% | K-562 leukemia -38.7% | MALME-3M melanoma -38.9% | RXF 393 renal 0.829% | SF-295 CNS -64.6% | M14 melanoma -39.6%
inactive: NCI-H23 lung 78.9% | NCI-H226 lung 79.5% | NCI-H322M lung 66.9% | HOP-62 NSCLC 94.4% | HOP-92 NSCLC 50.5% | NCI-H522 lung 58.4% | A549/ATCC NSCLC 59.9% | 786-0 renal 33.2% | COLO 205 colon 21% | DU-145 prostate 44.4% | MDA-MB-231 breast 43% | SF-268 CNS 75.2% | SF-539 CNS 83.6% | UACC-257 melanoma 69.5%

NC(=S)N/N=C(/c1ccccc1)c1ccccc1N
inactive: NCI-H23 lung 94.9% | NCI-H226 lung 82.2% | NCI-H322M lung 91.8% | HOP-62 NSCLC 98.5% | NCI-H460 lung 102% | HOP-92 NSCLC 102% | NCI-H522 lung 88.9% | A549/ATCC NSCLC 87.3% | 786-0 renal 101% | COLO 205 colon 108% | DU-145 prostate 94.2% | K-562 leukemia 45.5% | MALME-3M melanoma 93.7% | MDA-MB-231 breast 85.8% | RXF 393 renal 105% | SF-268 CNS 92.9% | SF-295 CNS 82.5% | SF-539 CNS 99.6% | UACC-257 melanoma 54% | M14 melanoma 88.2%

Nc1ccccc1NC(=O)c1ccc(CN2CCC/C(=C\c3cccc(Cl)c3)C2=O)cc1
inactive: NCI-H23 lung 21.1% | NCI-H226 lung 40% | NCI-H322M lung 40.8% | HOP-62 NSCLC 19% | HOP-92 NSCLC 44.1% | A549/ATCC NSCLC 33% | 786-0 renal 14.2% | MALME-3M melanoma 63.7% | RXF 393 renal 20.6% | SF-295 CNS 25.5% | UACC-257 melanoma 37.7% | M14 melanoma 24%
active: NCI-H460 lung 7.66% | NCI-H522 lung -32% | COLO 205 colon -51.8% | DU-145 prostate 8.37% | K-562 leukemia 4.21% | MDA-MB-231 breast -2.78% | SF-268 CNS 3.92% | SF-539 CNS 5.47%

CCCCCCNC(=O)Oc1ccc(/C(=C(/CC)Cc2ccccc2)c2ccc(OCCN(CC)CC)cc2)cc1
inactive: NCI-H23 lung 88% | NCI-H226 lung 89.3% | NCI-H322M lung 87.5% | HOP-62 NSCLC 88.8% | HOP-92 NSCLC 42.3% | NCI-H522 lung 74.5% | A549/ATCC NSCLC 56.2% | 786-0 renal 63.7% | DU-145 prostate 80.8% | MALME-3M melanoma 17.4% | MDA-MB-231 breast 67.5% | RXF 393 renal 60.2% | SF-268 CNS 76.5% | SF-295 CNS 102% | SF-539 CNS 86.1% | UACC-257 melanoma 86% | M14 melanoma 39.4%
active: NCI-H460 lung -41.3% | COLO 205 colon -48.6% | K-562 leukemia -11.6%

CC(C)C1C2=C(NCCN1C(=O)Cc1ccccc1)C(C)(C)N(Cc1ccccc1)C2=O (stereo unspecified)
inactive: NCI-H23 lung 97.4% | NCI-H226 lung 104% | NCI-H322M lung 99.2% | HOP-62 NSCLC 91.9% | NCI-H460 lung 104% | HOP-92 NSCLC 93.6% | NCI-H522 lung 93.6% | A549/ATCC NSCLC 100% | 786-0 renal 97.3% | COLO 205 colon 100% | DU-145 prostate 104% | K-562 leukemia 96.5% | MALME-3M melanoma 98.3% | MDA-MB-231 breast 98.2% | RXF 393 renal 98.3% | SF-268 CNS 102% | SF-295 CNS 99.5% | SF-539 CNS 107% | UACC-257 melanoma 96.7% | M14 melanoma 103%
